The results in this text go back to PMC9911399, “Two distinct binding modes provide the RNA-binding protein RbFox with extraordinary sequence specificity”.

To fix the notation:
B1: GGCCUAA (DNA:RNA)
RNA: GGGAGACCGGAAUUCAGAUUGUCCGGCCUAAUUAAAUCCCGUCGUAGCCACCA
DNA 1: CAATCTGAATTCCGGTCTCCC
DNA 2: TGGTGGCTACGACGGGATT
B2: GUUCGUA (DNA:RNA)
RNA: B1 RNA with G26U, C27U, U29G, A30U
DNA 1: CAATCTGAATTCCGGTCTCCC
DNA 2: TGGTGGCTACGACGGGATT
B3: UUCUUCA (DNA:RNA)
RNA: B1 RNA with G25U, G26U, C28U, A30C
DNA 1: CAATCTGAATTCCGGTCTCCC
DNA 2: TGGTGGCTACGACGGGATT
B4: UGCGUAU (DNA:RNA)
RNA: B1 RNA with G25U, C28G, A31U
DNA 1: CAATCTGAATTCCGGTCTCCC
DNA 2: TGGTGGCTACGACGGGATT
B5: AUAGGAG (DNA:RNA)
RNA: B1 RNA with G25A, G26U, C27A, C28G, U29G, A31G
DNA 1: CAATCTGAATTCCGGTCTCCC
DNA 2: TGGTGGCTACGACGGGATT
B6: CAGGGCG (DNA:RNA)
RNA: GGGAGACCGGAAUUCAGAUUGUCCCAGGGCGUUAAAUCCCGUCGUAGCCACCA
DNA 1: CAATCTGAATTCCGGTCTCCC
DNA 2: TGGTGGCTACGACGGGATT
B7: GAUCCAA (DNA:RNA)
RNA: B1 RNA with G26A, C27U, U29C
DNA 1: CAATCTGAATTCCGGTCTCCC
DNA 2: TGGTGGCTACGACGGGATT
B8: AGCUUUC (DNA:RNA)
RNA: B1 RNA with G25A, C28U, A30U, A31C
DNA 1: CAATCTGAATTCCGGTCTCCC
DNA 2: TGGTGGCTACGACGGGATT
B9: GGAUGCC (DNA:RNA)
RNA: B6 RNA with C25G, A26G, G27A, G28U, G31C
DNA 1: CAATCTGAATTCCGGTCTCCC
DNA 2: TGGTGGCTACGACGGGATT
B10: CGAUGCG (DNA:RNA)
RNA: B6 RNA with A26G, G27A, G28U
DNA 1: CAATCTGAATTCCGGTCTCCC
DNA 2: TGGTGGCTACGACGGGATT
B11: CGAUGCC (DNA:RNA)
RNA: B6 RNA with A26G, G27A, G28U, G31C
DNA 1: CAATCTGAATTCCGGTCTCCC
DNA 2: TGGTGGCTACGACGGGATT
B12: GAAUGCG (DNA:RNA)
RNA: B6 RNA with C25G, G27A, G28U
DNA 1: CAATCTGAATTCCGGTCTCCC
DNA 2: TGGTGGCTACGACGGGATT
B13: GAAUGCC (DNA:RNA)
RNA: B6 RNA with C25G, G27A, G28U, G31C
DNA 1: CAATCTGAATTCCGGTCTCCC
DNA 2: TGGTGGCTACGACGGGATT
B14: GAAUCCC (DNA:RNA)
RNA: B6 RNA with C25G, G27A, G28U, G29C, G31C
DNA 1: CAATCTGAATTCCGGTCTCCC
DNA 2: TGGTGGCTACGACGGGATT
B15: CUUCGUG (DNA:RNA)
RNA: B6 RNA with A26U, G27U, G28C, C30U
DNA 1: CAATCTGAATTCCGGTCTCCC
DNA 2: TGGTGGCTACGACGGGATT
B16: CACUUAC (DNA:RNA)
RNA: B1 RNA with G25C, G26A, C28U, A31C
DNA 1: CAATCTGAATTCCGGTCTCCC
DNA 2: TGGTGGCTACGACGGGATT
B17: GACCGAA (DNA:RNA)
RNA: B1 RNA with G26A, U29G
DNA 1: CAATCTGAATTCCGGTCTCCC
DNA 2: TGGTGGCTACGACGGGATT
B18: GAAUUGA (DNA:RNA)
RNA: B1 RNA with G26A, C27A, C28U, A30G
DNA 1: CAATCTGAATTCCGGTCTCCC
DNA 2: TGGTGGCTACGACGGGATT
B19: GAAUGAU (DNA:RNA)
RNA: B6 RNA with C25G, G27A, G28U, C30A, G31U
DNA 1: CAATCTGAATTCCGGTCTCCC
DNA 2: TGGTGGCTACGACGGGATT
B20: CGAAUGA (DNA:RNA)
RNA: B1 RNA with G25C, C27A, C28A, A30G
DNA 1: CAATCTGAATTCCGGTCTCCC
DNA 2: TGGTGGCTACGACGGGATT
B21: GAUGAUU (DNA:RNA)
RNA: B6 RNA with C25G, G27U, G29A, C30U, G31U
DNA 1: CAATCTGAATTCCGGTCTCCC
DNA 2: TGGTGGCTACGACGGGATT
B22: GUCCGAA (DNA:RNA)
RNA: B1 RNA with G26U, U29G
DNA 1: CAATCTGAATTCCGGTCTCCC
DNA 2: TGGTGGCTACGACGGGATT
B23: GGAAUGA (DNA:RNA)
RNA: B1 RNA with C27A, C28A, A30G
DNA 1: CAATCTGAATTCCGGTCTCCC
DNA 2: TGGTGGCTACGACGGGATT
B24: GAAUGAA (DNA:RNA)
RNA: B1 RNA with G26A, C27A, C28U, U29G
DNA 1: CAATCTGAATTCCGGTCTCCC
DNA 2: TGGTGGCTACGACGGGATT
B25: GUAAUGA (DNA:RNA)
RNA: B1 RNA with G26U, C27A, C28A, A30G
DNA 1: CAATCTGAATTCCGGTCTCCC
DNA 2: TGGTGGCTACGACGGGATT
B26: CGUUAAA (DNA:RNA)
RNA: B1 RNA with G25C, C27U, C28U, U29A
DNA 1: CAATCTGAATTCCGGTCTCCC
DNA 2: TGGTGGCTACGACGGGATT
B27: GAAUUUU (DNA:RNA)
RNA: B1 RNA with G26A, C27A, C28U, A30U, A31U
DNA 1: CAATCTGAATTCCGGTCTCCC
DNA 2: TGGTGGCTACGACGGGATT
B28: GAAAUGA (DNA:RNA)
RNA: B1 RNA with G26A, C27A, C28A, A30G
DNA 1: CAATCTGAATTCCGGTCTCCC
DNA 2: TGGTGGCTACGACGGGATT

Positions count from the first letter of the chain named. The full ranking holds about 16,000 sequences; the median of “ka relative to ugcaugu” is about 0.096, and the highest 2% start at about 0.35. The entries come from a sample that favours the highest values as a whole.

This test deals with T1, RBFOX1 RRM RbFoxmut (Fox-RRM*) (Homo sapiens, UniProt Q9NWB1 109-208, R118D;E147R;N151S;E152T).
T1 sequence: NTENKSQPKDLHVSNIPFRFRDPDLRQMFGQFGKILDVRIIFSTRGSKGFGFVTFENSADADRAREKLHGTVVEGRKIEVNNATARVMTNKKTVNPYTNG
The experiment in a line: EMSA; HiTS-Eq, 1 nM pool, 10 min; buffer printed only for the single-RNA assays: 10 mM Tris pH 7.5, 150 mM NaCl, 3.4 mM EDTA, 0.001% NP-40, 30 C. To be noted: tags: His6 N-terminal (pET28a); label: 5' 32P. In short, it runs like this: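 Purified RbFox RRM (wild type or mutant) was equilibrated for 10 min in 50 µL with 1 nM of a 5′-radiolabelled pool of RNA with 7 randomized nucleotides, its flanks annealed to DNA oligonucleotides, across increasing protein concentrations. Free RNA was separated by 8% native PAGE, excised, reverse-transcribed, PCR-barcoded and sequenced on an Illumina HiSeq 2500. Relative association constants came from read-count changes of each variant against the control reaction, normalised to the cognate motif.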
B1: the binding signal was 0.0594 KA relative to UGCAUGU.

Turning to B2, the binding signal is 0.155 KA relative to UGCAUGU.

B3: the binding signal was 0.111 KA relative to UGCAUGU.

For B4, the binding signal was 0.143 KA relative to UGCAUGU.

For the molecule B5, the binding signal was 0.097 KA relative to UGCAUGU.

Turning to B6, the binding signal is 0.123 KA relative to UGCAUGU.

With B7, the binding signal is 0.0776 KA relative to UGCAUGU.

For B8, the binding signal was 0.0646 KA relative to UGCAUGU.

Regarding B9, the binding signal is 0.168 KA relative to UGCAUGU.

With B10, the binding signal was 0.113 KA relative to UGCAUGU.

Take B11: the binding signal is 0.206 KA relative to UGCAUGU.

On to B12, for which the binding signal is 0.763 KA relative to UGCAUGU.

Take B13: the binding signal was 0.356 KA relative to UGCAUGU.

For the molecule B14, the binding signal is 0.0694 KA relative to UGCAUGU.

For the molecule B15, the binding signal is 0.135 KA relative to UGCAUGU.

As to B16, the binding signal was 0.1 KA relative to UGCAUGU.

Take B17: the binding signal was 0.0991 KA relative to UGCAUGU.

On to B18, for which the binding signal was 0.129 KA relative to UGCAUGU.

As for B19, the binding signal is 0.641 KA relative to UGCAUGU.

Regarding B20, the binding signal was 1.04 KA relative to UGCAUGU.

As to B21, the binding signal is 0.084 KA relative to UGCAUGU.

Consider B22, for which the binding signal is 0.0703 KA relative to UGCAUGU.

On to B23, for which the binding signal was 0.772 KA relative to UGCAUGU.

As for B24, the binding signal is 0.873 KA relative to UGCAUGU.

Regarding B25, the binding signal is 0.121 KA relative to UGCAUGU.

For B26, the binding signal was 0.107 KA relative to UGCAUGU.

In the case of B27, the binding signal was 0.1 KA relative to UGCAUGU.

For B28, the binding signal is 0.0974 KA relative to UGCAUGU.
